About 79,000 compounds went through this panel and 15% of them were active in at least one assay; those are over-represented in the sample as a whole. No stated cut-off is given here; in the data, active means growth inhibition above about 70%; inactive means the rest.
Experiments:
[1] = NCI Yeast Anticancer Drug Screen. Data for the rad50 strain (AID 155);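 further: 0% = growth of vehicle-only cultures of the same strain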; settings: S. cerevisiae rad50 strain growth inhibition; at 50.0 µM; hits give high values
Method in brief: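 Readout: growth inhibition relative to vehicle-treated cultures. Compound exposure was carried out in a genetically defined yeast strain deficient in DNA damage repair.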

[2] = NCI Yeast Anticancer Drug Screen. Data for the mec2-1 strain (AID 157); settings: S. cerevisiae mec2-1 strain, at 50.0 µM, hits give high values
Method in brief: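 Vehicle-treated cultures served as reference for growth inhibition of compound-exposed mec2-1 yeast.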

[3] = NCI Yeast Anticancer Drug Screen. Data for the cln2 rad14 strain (AID 165);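 further: 0% = growth equal to vehicle treated cultures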; settings: S. cerevisiae cln2 rad14 strain, at 50.0 µM, hits give high values
Method in brief: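 Each compound was tested on cln2 rad14 yeast. Inhibition of growth was calculated against vehicle-exposed controls.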

[4] = NCI Yeast Anticancer Drug Screen. Data for the bub3 strain (AID 167); settings: S. cerevisiae bub3 mutant strain, at 50.0 µM, hits give high values
Method in brief: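 Readout: yeast growth inhibition, expressed relative to vehicle-only wells. The test organism is a mutant strain from a panel with lesions in DNA repair or checkpoint genes.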

[5] = NCI Yeast Anticancer Drug Screen. Data for the mlh1 rad18 strain (AID 175); settings: S. cerevisiae mlh1 rad18 strain growth inhibition; at 50.0 µM; hits give high values
Method in brief: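 Vehicle-treated cultures served as the reference for growth inhibition in a yeast strain carrying DNA damage repair alterations exposed to each compound.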

Measured: growth inhibition

O=[N+]([O-])c1ccc(Cl)c(F)c1Cl
inactive: [1] -13% | [2] -17.1% | [3] 5.15% | [4] -3.9% | [5] -12.2%

COC(=O)c1c(C)c(C)cc(C)c1C
inactive: [1] -0.9% | [2] -13.2% | [3] 11.7% | [4] -7.1% | [5] -9.5%

C[C@H]1S[C@@H](c2ccc(Cl)cc2Cl)N(NC(=O)c2ccncc2)C1=O
inactive: [1] 57.9% | [2] 45% | [3] 46.9% | [4] 52.1% | [5] 39.3%

CCCNC(=O)Nc1ccccc1OCC
inactive: [1] -3.6% | [2] -5.55% | [3] -68% | [4] 13.2% | [5] -5.25%

CC(C)(C)OC(=O)CNC(=O)C(CSC(c1ccccc1)c1ccccc1)NC(=O)CNC(=O)C(CCCCNC(=O)OCc1ccccc1)NC(=O)CNC(=O)C(CSC(c1ccccc1)(c1ccccc1)c1ccccc1)NC(=O)OCc1ccccc1 (centres undefined)
inactive: [1] 34.8% | [2] 14.7% | [3] 3.8% | [4] 19.3% | [5] -4.2%

Clc1ccc(C2SC=Cc3ccccc32)cc1 (centres undefined)
inactive: [1] 53.8% | [2] 33.8% | [3] 5.9% | [4] 49.8% | [5] 37.7%

N=C1N=Nc2nc(C(C(=O)c3cccc4ccccc34)c3nc4n(c3O)C(=N)N=N4)c(O)n21 (centres undefined)
inactive: [1] 19.5% | [2] 1.35% | [3] 22.1% | [4] 0.9% | [5] 26.2%

CCOC(CN1CCCCC1)OCC
inactive: [1] -7.85% | [2] -7.6% | [3] 8.7% | [4] -1.6% | [5] 6.65%

Cc1cc(C)c(/C=C/c2c(C)cc(C)cc2C)c(C)c1
inactive: [1] 9.25% | [2] -12.9% | [3] -26.4% | [4] -4.45% | [5] -0.5%

O=[N+]([O-])c1ccc(-n2cnc3c(Cl)ncnc32)cc1
inactive: [1] 1.2% | [2] 35.9% | [3] -0.55% | [5] 0.6%

Cc1ccc(C(=O)NC(C)C)cc1N=NN(C)C
inactive: [1] -34.2% | [2] -42.1% | [3] 9.7% | [4] -31.7% | [5] -32.2%

CN(C)c1ccc(N=Nc2ccc(C(C)(C)C)cc2)cc1
inactive: [1] -11.3% | [2] 3.3% | [3] -3.1% | [4] -10.6% | [5] -20.3%

O/N=C/c1ccccn1
inactive: [1] -0.95% | [2] -31.9% | [3] 6.85% | [4] -9.5% | [5] 0%

CN(C)[C@@H]1C(=O)C(C(=O)NCNc2cccc(C(=O)O)c2C(=O)O)=C(O)[C@@]2(O)C(=O)C3=C(O)c4c(O)cccc4[C@@](C)(O)[C@H]3C[C@@H]12
inactive: [1] 2.95% | [2] 6.45% | [3] -17.2% | [4] -1.1% | [5] 31.4%

COc1nc2cc(C)c(C)cc2n1C1OC(CO)C(O)C1O (centres undefined)
inactive: [1] -12.6% | [2] 16.4% | [3] -8.3% | [4] -0.9% | [5] -7%

O=C(NCc1ccccc1)C(O)c1ccccc1 (centres undefined)
inactive: [1] 25.2% | [2] 4.8% | [3] 0.6% | [4] 8.2% | [5] 12.7%

FC(F)(F)c1ccc(C2ON=C(c3ccccc3)N2C23CC4CC(CC(C4)C2)C3)cc1 (centres undefined)
inactive: [1] 17.1% | [2] 4.1% | [3] -0.4% | [4] -7.5% | [5] 1.25%

COc1cc2ccc3c4cc5c(cc4cnc3c2cc1OC)OCO5
inactive: [1] -0.65% | [2] -3.45% | [3] -25.9% | [4] -1.1% | [5] -16.7%

O=c1c(SCc2ccccc2Cl)c(SCc2ccccc2Cl)cnn1-c1ccccc1
inactive: [1] 10.7% | [2] -3.05% | [3] 23.4% | [4] 7.15% | [5] 1.45%

CN(N=O)c1c([N+](=O)[O-])cc2c(c1[N+](=O)[O-])Cc1ccccc1-2
inactive: [1] 0.4% | [2] -4.3% | [3] 17.6% | [4] 14.7% | [5] 19.4%

O=C1CC(c2ccccc2)NCN1 (centres undefined)
inactive: [1] 3.95% | [2] 1% | [3] 2.2% | [4] -2.4% | [5] 8.3%

O=C1NC(c2cccc3c2OCO3)N=C2Oc3ccccc3C=C12 (centres undefined)
inactive: [1] 9.95% | [2] 1.95% | [3] 7.8% | [4] -4.05% | [5] -10.6%

CC(C)(C)C(=O)N/N=C\c1ccc([N+](=O)[O-])s1
inactive: [1] 13.1% | [2] -7.3% | [3] 38.7% | [4] 13.1% | [5] 40.5%

CN(C)C(SCc1c(Cl)c(Cl)c(Cl)c(Cl)c1Cl)=[N+](C)C
inactive: [1] 19.4% | [2] 6.3% | [3] 11.8% | [4] 7.15% | [5] 28.6%
